Mtb hypoxia rep = PubChem AID 1159583. M. tuberculosis hypoxia-regulated fluorescent reporter, fluorescence. fluorescence inhibition, % (no concentration beside the values). 300,000 tested, 0.1% active; in the data active means fluorescence inhibition mostly above about 23%, no sharp cut-off; inactive means mostly below about 17%
Yp Topo-I inh = Yersinia pestis topoisomerase I inhibitors, primary screen, biochemical, cleavage product accumulation, plate reader, single point. DNA topoisomerase I (Yersinia pestis CO92). Y. pestis Topo-I cleavage product accumulation. activity, % at 10 µM. 360,000 tested, 0.064% active; in the data active means activity above about 50%, passing the limit was not always enough
Vc quorum ag = inducers of Vibrio cholerae quorum light production without autoinducers, primary screen, BH1578 luxS cqsA deficient, single point; V. cholerae BH1578 lux reporter, luminescence, 6 h; activation, % at 18.7 µM; AID 588436, 2011; 350,000 tested, 0.16% active; in the data active means activation mostly above about 9.7%, no sharp cut-off
Starred values were filed as active, the others as inactive; i = inactive; nt = not tested or not shown; + = active, no number. A selection: hits, their analogues and other compounds. The true share with any hit is near 0.29%.

SMILES | Mtb hypoxia rep | Yp Topo-I inh | Vc quorum ag
CCC(=O)N(CCCN(C)C)c1nc(-c2cc(OC)ccc2OC)cs1 | 2.1 | -2.0 | -0.2
O=[N+]([O-])c1ccc(C=NNc2ccccn2)cc1 | 3.5 | nt | nt
COc1ccc(-c2nnn(CC#N)n2)cc1OC | nt | -5.7 | i
O=C(NN=Cc1ccc(OCc2ccccc2)cc1)c1ccncc1 | 36.5* | nt | nt
CCCCNC(=O)C1CC1C(O)C(CO)NC(=O)C(COCc1ccccc1)NC(=O)OC(C)(C)C (configuration not stated) | 19.3 | nt | nt
CCc1ccccc1NC(=O)CN(C)C(=O)c1cccc(S(=O)(=O)N2CCCCCC2)c1 | -1.3 | 19.1 | i
CN(C)S(=O)(=O)Oc1cccc(C(=O)Nc2ccc([N+](=O)[O-])cc2)c1 | -7.6 | -8.9 | i
O=C(OCC#CCSc1nnc(-c2ccc(Br)cc2)o1)c1cccs1 | 40.6* | -8.4 | 0.3
Cc1c(Br)c([N+](=O)[O-])nn1C(C)C(=O)Nc1ccc2c(c1)OCO2 (configuration not stated) | 12.5 | -2.0 | 55.2*
COC(=O)C1=C(c2c(C)noc2C)CC2CCC1N2C(=O)N1CCC(O)CC1 (configuration not stated) | 8.1 | nt | nt
CSc1ccccc1NC(=O)COC(=O)c1ccccc1O | 8.9 | -0.2 | -0.1
COc1ccc2[nH]c3c(c2c1)CCCC3=NN | 6.7 | nt | nt
COc1ccc(/C(O)=C2/C(=O)C(=O)N(c3ccccn3)C2c2ccc(OC)cc2)cc1 (configuration not stated) | -4.0 | 3.5 | i
CC(=O)Nc1ccc(-c2ccnc3c2CC(C(=O)Nc2ccc4c(c2)OCO4)O3)cc1 (configuration not stated) | nt | 5.0 | -0.6
O=C(CSc1nnc2n1CCCN2)c1ccc([N+](=O)[O-])cc1 | 5.5 | -11.9 | i
O=C(NCc1ccccc1)c1nccnc1CO | 10.4 | -1.0 | -0.9
CN(C)S(=O)(=O)c1cccc(NC(=O)COC(=O)c2ccc3c(c2)OCO3)c1 | 13.5 | -2.7 | -1.7
CN(C(=O)COC(=O)c1nc(Cl)c(Cl)c(Cl)c1Cl)C1CCS(=O)(=O)C1 (configuration not stated) | 7.8 | 6.8 | i
CN(CC(=O)Nc1ccc(Cl)cc1)C(=O)c1ccc(N2CCCC2=O)cc1 | 3.8 | -5.1 | i
O=C(O)CCN1C(=O)/C(=C\c2ccncc2)SC1=S | 37.6* | 0.6 | i
O=C(CSc1nnc(-c2ccc(F)cc2)o1)N1CCCCC1 | 45.8* | 10.9 | i
Cc1ccc(C=NNC(=O)c2csc(C)c2)o1 | 3.0 | nt | nt
O=C(Nc1ccc(S(=O)(=O)N2CCCCC2)cc1)c1ccc(CN2CCc3ccccc3C2)cc1 | 2.0 | 9.4 | 16.7*
CCOC(=O)C1CCN(Cc2cccc(Oc3ccccc3)c2)CC1 | 11.7 | 65.8* | -0.6
CC(=O)c1sc(NC(=O)CS(=O)(=O)c2ccc(F)cc2)nc1C | 9.6 | 2.4 | 28.0*
SMILES | Mtb hypoxia rep | Yp Topo-I inh | Vc quorum ag
Cn1ncc([N+](=O)[O-])c1C(=O)NN=Cc1ccc(F)cc1 | -2.1 | nt | nt
COc1cc(C=Nn2cnnc2)ccc1OC(=O)c1cccnc1 | 3.7 | nt | nt
CCCc1cc(=O)oc2c(C)c3occ(C)c3cc12 | 9.1 | -3.6 | 23.2*
COc1c(N2CCN(C(=S)NCc3ccccc3)C(C)C2)c(F)cc2c(=O)c(C(=O)O)cn(C3CC3)c12 (configuration not stated) | nt | 61.7* | i
Oc1[nH]c2ccccc2c1N=NC(=S)N1CCOCC1 | nt | -6.5 | i
CCOC(=O)C(=NNc1cc(C(F)(F)F)ccc1Cl)N(CC)CC | 3.3 | nt | nt
Cc1ccc(-c2c(C#N)c(N)nc3c2CCCCC3)o1 | 8.0 | 11.2 | -1.4
COc1ccc(C(=O)C(C)OC(=O)CNC(=O)c2ccco2)cc1 (configuration not stated) | 31.2* | 0.5 | -0.3
COc1ccc(OC)c(NC(=O)C2=C(C)NC(=O)NC2c2cccs2)c1 (configuration not stated) | -6.1 | -8.4 | -1.4
COC(=O)C1=CN(C2CC2)C=C(C(=O)OC)C1c1ccc(C(=O)OC)cc1 | -6.2 | -1.3 | -0.2
N#Cc1ccc(CSc2nnc(COc3ccccc3)n2-c2ccccc2)cc1 | 1.7 | 0.5 | -0.2
COc1ccccc1C(=O)Nc1ccc2c3c(cccc13)CC2 | 9.2 | 1.9 | -0.3
CC[n+]1c(C=C2C=C(C)CC(C)C2)sc2ccccc21 (configuration not stated) | 5.3 | nt | nt
CCc1ccc(OCc2n[nH]c(=S)n2C(C)CCCC(C)C)cc1 (configuration not stated) | -4.3 | 63.2* | -0.2
CCOc1ccccc1OCCCC(=O)Nc1cccc(S(=O)(=O)N2CCOCC2)c1 | 26.3* | 21.2 | -2.1

Screens as filed in PubChem BioAssay.
